Rows were chosen to be rich in hits. Some 5.9% of all compounds tested hit in one or more screens of this group.
GLP1R inv ag: acts as inverse agonist at human GLP-1 receptor; P43220; HEK293 GLP-1R CRE-luciferase, luminescence, 24 h; GLP-1R form is constitutively active; Potency, µM (doses to about 38.3 µM), most hits filed as inhibitors; 410,000 compounds, 1.6% hits; AID 624417; also: nearly all actives have a fitted effect of over 55% in size
Target sequence (P43220 whole entry, looked up): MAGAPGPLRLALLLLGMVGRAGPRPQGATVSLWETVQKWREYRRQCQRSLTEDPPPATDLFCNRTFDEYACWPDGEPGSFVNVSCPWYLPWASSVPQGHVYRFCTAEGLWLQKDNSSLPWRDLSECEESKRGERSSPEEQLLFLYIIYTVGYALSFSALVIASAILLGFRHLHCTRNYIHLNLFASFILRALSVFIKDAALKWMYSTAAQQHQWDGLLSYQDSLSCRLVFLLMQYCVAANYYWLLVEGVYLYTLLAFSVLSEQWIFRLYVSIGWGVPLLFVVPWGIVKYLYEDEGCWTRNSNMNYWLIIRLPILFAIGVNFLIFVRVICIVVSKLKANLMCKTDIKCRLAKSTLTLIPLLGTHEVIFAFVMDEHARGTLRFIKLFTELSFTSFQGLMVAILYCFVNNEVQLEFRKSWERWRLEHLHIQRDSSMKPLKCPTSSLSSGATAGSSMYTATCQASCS
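Constitutively active GLP-1R drives a cAMP-responsive luciferase in stably transfected HEK293 cells; test compounds are added after overnight (12 h) attachment and left 24 hr, and signal loss in luminescence marks inhibition.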
Gal4-VP16 FLuc: Gal4-VP16 reporter inhibition counter-screen | Drosophila S2 Gal4-VP16 UAS-luciferase, luminescence, 20 h | Potency, µM (series often up to 53.6 µM), most hits filed as inhibitors | 310,000 compounds, 3.5% hits | AID 2546;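 also: Gal4-VP16 expression switched on by copper sulfate through the metallothionein promoter; nearly all actives have a fitted effect of over 50% in size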
RORgamma inh: blocks mouse ROR gamma transcriptional activity; P51450; Drosophila S2 Gal4-RORgamma UAS-luciferase reporter, 20 h; Potency, µM (top dose mostly 53.6 µM), actives largely listed as inhibitors; 310,000 compounds, 5.4% hits; AID 2551; also: nearly all actives have a fitted effect of over 60% in size
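A Gal4/UAS one-hybrid system in insect cells: metallothionein-promoter Gal4–ROR gamma fusion plus Photinus luciferase reporter. Copper sulfate 700 uM final, 20 hr ambient incubation, luminescent detection after 10 min with reagent.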
HEK293 tox: cytotoxicity in counter-screen for GLP-1R inverse agonists. HEK293 cAMP-luciferase reporter cells, luminescence, 24 h. Potency, µM (doses to about 38.3 µM), usual class: inhibitors. 410,000 compounds, 0.13% hits. AID 624418;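 also: loss of luciferase light is scored as toxicity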
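Seeding density was 200 cells/uL; after overnight-length (12 h) culture, 23 nL compounds went on for 24 h at 37 °C. Readout used a luciferase detection reagent, luminescence taken after 12 min at room temperature.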
GLP-1R agonist: GLP-1 receptor (human) agonism | P43220 | HEK293 GLP-1R CRE-luciferase, luminescence, 4-6 h; cells express a hypersensitive GLP-1R form | Potency, µM (highest dose often 45.6 µM), hits mostly activators | 380,000 compounds, 0.007% hits
Numbers stand for hits; i = inactive; ? = inconclusive; nt = no result given; [ ] = dose if it differs, or a comment. Calls follow the shape of the dose curve; as a rule, active = well fitted curve in the direction sought with a large enough effect; inconclusive = small, poorly fitted or top-dose-only effect, or another doubt; inactive = no such curve, though single readings can be large; an effect the other way counts as inactive or inconclusive.

SMILES	GLP1R inv ag	Gal4-VP16 FLuc	RORgamma inh	HEK293 tox	GLP-1R agonist
O=C(Nc1cccc(Cl)c1Cl)c1cc(S(=O)(=O)NCCc2ccccc2)ccc1F	i	i	5.01µM	i	i
COc1ccc(O[C@H]2C=C[C@@H](c3ccccc3)O[C@H]2COC(=O)NCc2cccc3ccccc23)cc1	nt	i[10 µM]	i[10 µM]	nt	nt
CN1CCN(C(=S)NC(=O)/C=C/c2cccs2)CC1	i	?	10µM	i	i
COc1ccccc1NC(=S)N(CCN1CCOCC1)Cc1ccccc1F	i	i	i	i	i
CCc1ccc(C(=O)CN(C#N)c2nc(C)cc(C)n2)cc1	?	i	11µM	?	i
C/C(=N\NC(=O)COc1ccc(C#N)cc1)c1ccccc1OC(F)F	i	15.8µM	11.2µM	i	i
NS(=O)(=O)c1ccc(CCNc2ncnc3sccc23)cc1	i	4µM	?	i	i
CCOC(=O)c1ccc(N2CN(CCc3ccccc3)CNC2=S)cc1	i	?	?	i	i
N#Cc1ccc(NC(=O)Nc2ccc(Cl)cc2)cc1	6.3µM	i[0.365 µM]	?	i	i
Cc1ccc(S(=O)(=O)Nc2ncnc3sc(C)c(C)c23)cc1	i	nt	nt	i	i
CC/C=C\CC[C@H](O)C1=CCCCC1=O	nt	i[10 µM]	i[10 µM]	nt	nt
Cc1ccnc2c1ccc1cccnc12	?	nt	nt	1.6µM	i
O=C(N/N=C/c1coc2ccccc2c1=O)c1cccc([N+](=O)[O-])c1	i	i	i	i	i
Cc1sc(N/N=C/c2cccs2)nc1-c1ccccc1	?	10µM	7.1µM	i	i
Clc1nssc1=Nc1ccc(Br)cc1	i[0.307 µM]	?	?	i[0.307 µM]	i
Fc1ccc(COc2ccccc2C(=S)N2CCCC2)cc1	i	i	?	i	i
COc1cccc(N2CCN(C(=O)c3ccc4c(=O)n(CCc5ccccc5)c(=O)[nH]c4c3)CC2)c1	i	nt	nt	i	i
CCNc1ncc2nc(-c3cccs3)c(=O)n(Cc3cccs3)c2n1	nt	i	i	nt	nt
CNC(=O)c1[nH]cnc1C(=O)NCC(=O)OC(C)(C)C	i	i	i	?	i
CCOc1cc(NC(=S)NCCOC)c(OCC)cc1NC(=O)c1cccs1	i	?	14.1µM	i	i
COC(=O)c1ccc(Nc2nnc(-c3ccc(C)c(S(=O)(=O)N4CCN(C)CC4)c3)c3ccccc23)cc1	?	nt	nt	i	nt
Cc1ccc(C(=O)NC(=S)NCC2CCCO2)cc1Br (centres undefined)	i	?	5µM	?	i
ICCc1ccccc1	nt	i	i	nt	nt
CCNc1nc2c(c(=O)[nH]c(=O)n2C)n1CC(C)C	i	i	i	i	i
COC(=O)C/C=C/[C@@H](C)[C@H](OC)c1c(Br)ccc2c1OCO2	nt	i	i	nt	nt
SMILES	GLP1R inv ag	Gal4-VP16 FLuc	RORgamma inh	HEK293 tox	GLP-1R agonist
O=C(Oc1ccc2ccccc2c1)C1CCC1	i	i	i	i	i
CS(=O)(=O)N(CC(=O)N/N=C/c1cc([N+](=O)[O-])ccc1Cl)c1ccccc1	i	i	i	i	i
O=C(Cc1ccc(Br)c2ccccc12)N/N=C/c1ccccn1	?	i	7.9µM	?	i
CCC1CC=CC2C1C(=O)N(Cc1ccccc1)C2c1ccc2ccccc2c1 (centres undefined)	nt	?	i	nt	nt
O=S(=O)(NCC(c1ccco1)N1CCN(c2ccc(F)cc2)CC1)c1ccccc1 (centres undefined)	?	nt	nt	i	nt
CCOC(=O)C1=C(CNCc2ccccc2)NC(=O)NC1c1ccc(C)cc1 (centres undefined)	?	nt	nt	i	i
CCN(CC)C(=O)C1CCCc2c1[nH]c1ccc(Cl)cc21 (centres undefined)	4.5µM	i	i	i	i
Cc1cc2cc3c(cc2nc1SCc1ccccn1)OCCO3	i	i	i	i	i
COc1ccccc1CNC(=O)c1cc(-c2ccccc2)nn1Cc1cc(C)no1	?	nt	nt	i	i
Cc1ccc(-n2c(SCC(=O)NCc3ccccc3)nc3n[nH]c(C)c3c2=N)cc1Cl	i	nt	nt	i	nt
O=C(O)c1ccc(Nc2nc3c(s2)CCCC3)cc1	1.78µM	3.55µM	1.26µM	i	i
CC(C)C(=O)Nc1sc2c(c1-c1nc3ccccc3[nH]1)CCCC2	?	i	11µM	?	i
O=C(CSCc1ccc(F)cc1)N1CCc2c([nH]c3ccccc23)C1c1ccc(F)cc1 (centres undefined)	4.5µM	nt	nt	i	nt
Cc1ccc(CNC(=O)Cc2csc3ccccc23)cc1	i	nt	nt	i	nt
CCCCOC(=O)C1CN(c2ccccc2)N=C1C(=O)OCC (centres undefined)	10µM	i	i	i	i
CCCn1c(CCc2ccccc2)n[nH]c1=S	i[7.66 µM]	17.8µM	7.08µM	i[7.66 µM]	i
C#C[C@]1(O)CC[C@@H]2[C@H]3CCC4=CC(=O)CC[C@H]4[C@H]3C(=C)C[C@@]21CC	nt	i	i	nt	i
CNS(=O)(=O)c1cn(CC(=O)N2CCN(c3ccccc3OC)CC2)cc1S(=O)(=O)NC	i	nt	nt	i	nt
O=C(NC(=S)Nc1ccc(S(=O)(=O)N2CCCCC2)cc1)c1ccccc1	i	?	8.9µM	i	i
CCOc1cc(C2C(C#N)=C(N)SC(N)=C2C#N)ccc1OCCN1CCOCC1	i	i	?	i	i
CCOc1ccc(-c2n[nH]c(=S)c3ccccc23)cc1	i	10µM	7.1µM	i	i
COc1ccc(C(=O)Sc2nncc3ccccc23)cc1	i	?	11µM	i	i
O=C(NNC(=S)NC(=O)c1ccc(Br)cc1)c1cccc([N+](=O)[O-])c1	i	?	14µM	i	i
Cc1ccc(/C(C#N)=C\c2ccc(N3CCOCC3)o2)cc1	i	i[0.365 µM]	1.8µM	i	i
C=CCOc1ccc(C(=O)Nc2ncn[nH]2)cc1	i	i	11µM	i	i
SMILES	GLP1R inv ag	Gal4-VP16 FLuc	RORgamma inh	HEK293 tox	GLP-1R agonist
CCOc1ccc(C2NC(=O)C(C#N)=C(S)N2c2ccc(C)cc2)cc1OC (centres undefined)	i	?	14.1µM	i	i
Cc1ccc(C2=NNC(c3ccc(Cl)cc3)=Nc3ccccc32)o1	7.94µM	i	?	i	i
COCC(=O)N(Cc1ccc(OC)cc1)Cc1nc2ccccc2c(=O)[nH]1	i	nt	i[0.365 µM]	i	i
O=C(Nc1nc2ccccc2[nH]1)c1ccccc1[N+](=O)[O-]	i	22µM	8.9µM	i	i
Cc1sc2ncnc(NCCc3ccc(S(N)(=O)=O)cc3)c2c1C	i	2.5µM	8.9µM	i	i
Cc1ccccc1C1=NC(C(F)(F)F)(C(F)(F)F)c2c(n(C)c(=O)n(C)c2=O)N1	i	i	i	i	i
O=C(CSc1nnc(-c2cc3ccccc3cc2O)n1Cc1ccco1)c1ccc(F)cc1	?	14µM	i	i	i
CC1=CN2C(=N)/C(=C/c3ccc([N+](=O)[O-])o3)C(=O)N=C2S1	?	5µM	11µM	?	i
COc1ccc(Cn2c(C)ccc2C)cc1	i	i	i	i	i
COc1ccccc1C/C(N)=N/OC(=O)c1cccc([N+](=O)[O-])c1	?	i	10µM	i	i

Screens deposited in PubChem BioAssay by National Center for Advancing Translational Sciences (NCATS).
